This is part of a sample that, as a whole, favours compounds with a hit. Of some 79,000 tested, about 15% had one in any assay. The source made the active and inactive calls. No stated cut-off is given here; in the data, active means growth inhibition above about 70%; inactive means the rest.
How the values were obtained:
[1] = NCI Yeast Anticancer Drug Screen. Data for the rad52 strain (AID 147);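 further: 0% = growth of vehicle-treated control cultures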; settings: S. cerevisiae rad52 mutant growth inhibition, active compounds read high
Outline: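 Yeast strain carrying a DNA damage repair alteration was exposed to test compounds. Growth inhibition was measured relative to vehicle-treated controls.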

[2] = NCI Yeast Anticancer Drug Screen. Data for the wt1 strain (AID 149);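 further: 0% = growth of vehicle-treated wt1 cultures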; settings: S. cerevisiae wt1 strain (SPY 50644) growth inhibition, active compounds read high
Outline: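 wt1 strain grown with compound or vehicle; inhibition taken from the growth difference.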

[3] = NCI Yeast Anticancer Drug Screen. Data for the rad50EPP+ strain (AID 151);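 further: 0% = growth of vehicle-treated control cultures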; settings: S. cerevisiae rad50 mutant strain, active compounds read high
Outline: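 Yeast strain carrying rad50 alteration (rad50EPP+) exposed to compounds; growth inhibition measured relative to vehicle-treated controls.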

[4] = NCI Yeast Anticancer Drug Screen. Data for the mgt1 strain (AID 153); settings: S. cerevisiae mgt1 mutant growth inhibition, active compounds read high
Outline: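 Yeast mgt1 strain (DNA repair/cell-cycle alteration panel) exposed to compounds; growth inhibition measured relative to vehicle-treated controls.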

[5] = NCI Yeast Anticancer Drug Screen. Data for the rad50 strain (AID 155);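 further: 0% = growth of vehicle-only cultures of the same strain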; settings: S. cerevisiae rad50 strain growth inhibition, active compounds read high
Outline: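 DNA repair mutant yeast, compound exposure, growth read-out; inhibition is taken relative to vehicle.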

[6] = NCI Yeast Anticancer Drug Screen. Data for the mec2-1 strain (AID 157); settings: S. cerevisiae mec2-1 strain, active compounds read high
Outline: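 mec2-1 yeast strain, carrying an alteration in DNA damage repair or cell cycle control, was exposed to compounds; growth inhibition was measured relative to vehicle-treated controls.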

[7] = NCI Yeast Anticancer Drug Screen. Data for the rad14 strain (AID 159);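 further: 0% = growth of vehicle-treated control cultures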; settings: S. cerevisiae rad14 strain growth inhibition, active compounds read high
Outline: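 DNA repair-defective yeast, compound-exposed; % growth inhibition derived by comparison with vehicle-treated controls.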

[8] = NCI Yeast Anticancer Drug Screen. Data for the CLN2oe strain (AID 163);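 further: 0% = growth of vehicle-only control cultures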; settings: S. cerevisiae CLN2oe strain, active compounds read high
Outline: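 Yeast cells carrying a defined cell-cycle control alteration were exposed to test compounds. Growth inhibition was scored against vehicle-treated control cultures.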

[9] = NCI Yeast Anticancer Drug Screen. Data for the cln2 rad14 strain (AID 165);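 further: 0% = growth equal to vehicle treated cultures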; settings: S. cerevisiae cln2 rad14 strain, active compounds read high
Outline: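 Yeast carrying cln2 and rad14 alterations (cell cycle control and DNA damage repair) were exposed to compounds. Growth inhibition was measured against vehicle-treated controls.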

[10] = NCI Yeast Anticancer Drug Screen. Data for the bub3 strain (AID 167); settings: S. cerevisiae bub3 mutant strain, active compounds read high
Outline: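 In this screen, a yeast mutant lacking normal mitotic checkpoint function is challenged with compound. Relative growth versus vehicle gives the inhibition value.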

[11] = NCI Yeast Anticancer Drug Screen. Data for the wt2 strain (AID 169);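 further: 0% = growth of vehicle-treated yeast cultures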; settings: S. cerevisiae wt2 strain growth inhibition, active compounds read high
Outline: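 Yeast cells were exposed to test compounds, and growth inhibition was measured relative to vehicle-treated controls.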

[12] = NCI Yeast Anticancer Drug Screen. Data for the mlh1 strain (AID 171);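 further: 0% = growth of vehicle-treated control cultures of the same strain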; settings: S. cerevisiae mlh1 strain growth inhibition, active compounds read high
Outline: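 Yeast carrying a defined genetic alteration in DNA damage repair or cell cycle control were exposed to test compounds. Growth inhibition was measured relative to vehicle-treated controls.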

[13] = NCI Yeast Anticancer Drug Screen. Data for the sgs1 strain (AID 173);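 further: 0% = growth of vehicle-only control cultures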; settings: S. cerevisiae sgs1 mutant, active compounds read high
Outline: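 Yeast mutant strains carrying defined defects in DNA damage repair or cell cycle control were exposed to test compounds. Growth inhibition was scored against vehicle-treated controls.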

[14] = NCI Yeast Anticancer Drug Screen. Data for the mlh1 rad18 strain (AID 175); settings: S. cerevisiae mlh1 rad18 strain growth inhibition, active compounds read high
Outline: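 Growth inhibition of the yeast strain was measured after compound exposure and expressed relative to vehicle-treated controls. The strain carries defined defects in DNA damage repair.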

[15] = NCI Yeast Anticancer Drug Screen. Data for the rad18 strain (AID 177); settings: S. cerevisiae rad18 mutant growth inhibition, active compounds read high
Outline: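 Yeast carrying a defined DNA damage repair alteration were exposed to compounds. Growth inhibition was expressed relative to vehicle-treated controls.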

[16] = NCI Yeast Anticancer Drug Screen. Data for the sgs1 mgt1 strain (AID 161);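 further: 0% = growth of cultures given vehicle only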; settings: S. cerevisiae sgs1 mgt1 strain, active compounds read high
Outline: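 Percent growth inhibition was derived by comparing compound-exposed mutant yeast with vehicle-exposed cultures. The strain carries alterations in DNA damage repair.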

[17] = at 5.0 µM (retest, dose inferred, filed as 0.5)
[18] = at 50.0 µM (retest, dose inferred, filed as 5.0)

Measured: growth inhibition

CCCCCC(=O)c1ccc(O)cc1O
active: [1]; at 33.0 µM 90% | [1]; at 100.0 µM 98% | [2]; at 33.0 µM 91% | [2]; at 100.0 µM 99% | [3]; at 100.0 µM 98% | [4]; at 33.0 µM 93% | [4]; at 100.0 µM 99% | [5]; [17] 92% | [5]; at 33.0 µM 91% | [5]; [18] 98% | [5]; at 50.0 µM 89.2% | [5]; at 100.0 µM 97% | [6]; [17] 91% | [6]; at 33.0 µM 95% | [6]; [18] 99% | [6]; at 50.0 µM 91.8% | [6]; at 100.0 µM 99% | [7]; at 33.0 µM 90% | [7]; at 100.0 µM 98% | [8]; at 33.0 µM 86% | [8]; at 100.0 µM 99% | [9]; [18] 90% | [10]; at 33.0 µM 93% | [10]; [18] 92% | [10]; at 100.0 µM 99% | [11]; at 33.0 µM 87% | [11]; at 100.0 µM 99% | [12]; at 33.0 µM 90% | [12]; at 100.0 µM 95% | [13]; at 33.0 µM 90% | [13]; at 100.0 µM 98% | [14]; [17] 97% | [14]; [18] 99% | [14]; at 50.0 µM 91.2% | [15]; at 33.0 µM 92% | [15]; at 100.0 µM 98%
inactive: [1]; at 1.2 µM -14% | [1]; at 3.7 µM 1% | [1]; at 11.0 µM 10% | [2]; at 1.2 µM -14% | [2]; at 3.7 µM -18% | [2]; at 11.0 µM -6% | [3]; at 1.2 µM 15% | [3]; at 3.7 µM 23% | [3]; at 11.0 µM 33% | [3]; at 33.0 µM 59% | [4]; at 1.2 µM 17% | [4]; at 3.7 µM -2% | [4]; at 11.0 µM 12% | [5]; at 1.2 µM -7% | [5]; at 3.7 µM -4% | [5]; at 11.0 µM 2% | [6]; at 1.2 µM -7% | [6]; at 3.7 µM -6% | [6]; at 11.0 µM 10% | [7]; at 1.2 µM -9% | [7]; at 3.7 µM -5% | [7]; at 11.0 µM -3% | [8]; at 1.2 µM -3% | [8]; at 3.7 µM 8% | [8]; at 11.0 µM 1% | [9]; [17] 37% | [10]; at 1.2 µM 8% | [10]; at 3.7 µM 14% | [10]; [17] 33% | [10]; at 11.0 µM 40% | [11]; at 1.2 µM -3% | [11]; at 3.7 µM -4% | [11]; at 11.0 µM -18% | [12]; at 1.2 µM 7% | [12]; at 3.7 µM 10% | [12]; at 11.0 µM 20% | [13]; at 1.2 µM -19% | [13]; at 3.7 µM -2% | [13]; at 11.0 µM -6% | [15]; at 1.2 µM -17% | [15]; at 3.7 µM 3% | [15]; at 11.0 µM 9%

CC1=CCC(C(C)(C)c2ccc(O)cc2)CC1 (stereo not drawn)
inactive: [1]; at 1.2 µM 4% | [1]; at 3.7 µM -12% | [1]; at 11.0 µM -11% | [2]; at 1.2 µM -16% | [2]; at 3.7 µM -18% | [2]; at 11.0 µM -39% | [3]; at 1.2 µM -10% | [3]; at 3.7 µM -4% | [3]; at 11.0 µM -25% | [3]; at 33.0 µM 27% | [4]; at 1.2 µM 35% | [4]; at 3.7 µM 10% | [4]; at 11.0 µM -23% | [5]; at 1.2 µM -6% | [5]; at 3.7 µM -8% | [5]; [17] 35% | [5]; at 11.0 µM -26% | [5]; [18] 65% | [6]; at 1.2 µM -20% | [6]; at 3.7 µM -19% | [6]; [17] 52% | [6]; at 11.0 µM -40% | [7]; at 1.2 µM -8% | [7]; at 3.7 µM -18% | [7]; at 11.0 µM -39% | [16]; [17] 7% | [8]; at 1.2 µM 15% | [8]; at 3.7 µM 19% | [8]; at 11.0 µM -17% | [9]; [17] 37% | [10]; at 1.2 µM 7% | [10]; at 3.7 µM 4% | [10]; [17] 39% | [10]; at 11.0 µM -4% | [11]; at 1.2 µM -41% | [11]; at 3.7 µM -24% | [11]; at 11.0 µM -44% | [12]; at 1.2 µM 10% | [12]; at 3.7 µM 9% | [12]; at 11.0 µM -10% | [13]; at 1.2 µM 2% | [13]; at 3.7 µM -17% | [13]; at 11.0 µM -28% | [14]; [17] 32% | [14]; [18] 63% | [15]; at 1.2 µM -6% | [15]; at 3.7 µM -7% | [15]; at 11.0 µM -5%
active: [1]; at 33.0 µM 96% | [1]; at 100.0 µM 97% | [2]; at 33.0 µM 97% | [2]; at 100.0 µM 98% | [3]; at 100.0 µM 78% | [4]; at 33.0 µM 97% | [4]; at 100.0 µM 97% | [5]; at 33.0 µM 96% | [5]; at 50.0 µM 91.8% | [5]; at 100.0 µM 97% | [6]; at 33.0 µM 93% | [6]; [18] 73% | [6]; at 50.0 µM 93.5% | [6]; at 100.0 µM 98% | [7]; at 33.0 µM 97% | [7]; at 100.0 µM 98% | [16]; [18] 97% | [8]; at 33.0 µM 97% | [8]; at 100.0 µM 97% | [9]; [18] 98% | [10]; at 33.0 µM 96% | [10]; [18] 97% | [10]; at 100.0 µM 97% | [11]; at 33.0 µM 93% | [11]; at 100.0 µM 97% | [12]; at 33.0 µM 96% | [12]; at 100.0 µM 98% | [13]; at 33.0 µM 96% | [13]; at 100.0 µM 97% | [14]; at 50.0 µM 91.8% | [15]; at 33.0 µM 96% | [15]; at 100.0 µM 97%

O=C1NC(c2c(Cl)cccc2Cl)Nc2ccccc21 (stereo not drawn)
inactive: [1]; at 1.2 µM 9% | [1]; at 3.7 µM 9% | [1]; at 11.0 µM 12% | [2]; at 1.2 µM -25% | [2]; at 3.7 µM -26% | [2]; at 11.0 µM -22% | [2]; at 33.0 µM 52% | [3]; at 1.2 µM -12% | [3]; at 3.7 µM -21% | [3]; at 11.0 µM -18% | [3]; at 33.0 µM -14% | [3]; at 100.0 µM 6% | [4]; at 1.2 µM -14% | [4]; at 3.7 µM -9% | [4]; at 11.0 µM 5% | [4]; at 33.0 µM 63% | [6]; at 1.2 µM -1% | [6]; at 3.7 µM -9% | [6]; at 11.0 µM -9% | [6]; at 33.0 µM 63% | [7]; at 1.2 µM -44% | [7]; at 3.7 µM -32%
active: [1]; at 33.0 µM 75% | [1]; at 100.0 µM 95% | [2]; at 100.0 µM 91% | [4]; at 100.0 µM 96% | [6]; [17] 92% | [6]; [18] 100% | [6]; at 50.0 µM 83.7% | [6]; at 100.0 µM 94%

From PubChem BioAssay (NCI)
